In PubChem BioAssay (NCI):
Compounds without any hit were thinned out: in the full panel of roughly 83,000, 20% have a hit.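 Negative percent growth values reflect cell death: -40 means 40% of the cells present at the start died, and -100 means all died.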 A number with no mark means an inactive call. Active and inactive are the calls of the source. The calls were made as follows: active = growth percent below 10; inactive = the rest.

Tested on: HL-60(TB) leukemia
Assay: NCI-60 one-dose screen, 48 h (100 = growth as untreated, 0 = no growth, -100 = all killed)
Details: 10 µM unless noted

| Structure (SMILES) | growth |
| --- | --- |
| CCCCCCCCCCCCCC1=NC(C)(C)CN1C(C)C | -66.7% (active) |
| Cc1ccc(NC(=O)c2sc3nc4c(cc3c2N)C(=O)CCC4)cc1C | -10.6% (active) |
| O=C(Oc1ccc(Cl)cc1[N+](=O)[O-])Oc1ccc(Cl)cc1[N+](=O)[O-] | 95.7% |
| Nc1n[nH]c2ccc([C@@H]3Nc4ccc5[nH]ncc5c4[C@H]4[C@H]5CCC(C5)[C@H]43)cc12 | -41.5% (active) |
| COc1ccc(Nc2ncc(C#N)c(NCCCNC(=O)C3CCC3)n2)cc1 | 41% |
| O=S(=O)(c1ccc(NCSc2nc3ccccc3s2)cc1)c1ccc(NCSc2nc3ccccc3s2)cc1 | 72.7% |
| CCOC(=O)c1cnc2c(N=Nc3ccc(OC)cc3)c(N)nn2c1N | 96.2% |
| COc1ccc(-c2cc(-c3ccc(Cl)cc3)c(C#N)c(=O)n2CCCCC(=O)NO)cc1 | 92.7% |
| CC[C@@H](C)[C@H](NC(=O)Cn1cc(CNC(=O)[C@@H](NC(=O)OCc2ccccc2)C(C)C)nn1)C(=O)O | 113% |
| COC(=O)c1cc2c3c(cc(O)c2[nH]1)N(C(=O)C1Cc2cc(OC)c(OC)c(OC)c2N1)CC3CCl (stereo not given) | -5.77% (active) |
| CN(C)c1nc(N)c(N=O)c(N)n1 | 106% |
| Cc1cc(C)c(CCc2cc(C)c(C)cc2C)cc1C | 99.9% |
| c1ccc2nc(Cn3c[n+](Cc4ccc5ccccc5n4)c4ccccc43)ccc2c1 | -40.1% (active) |
| c1ccc2[nH]c(-c3cc(-c4ccc5c(c4)OCO5)n[nH]3)nc2c1 | 13.3% |
| CCCCn1c(=O)c(-c2cc(-c3ccc(Cl)cc3)nc(-c3ccc(Cl)cc3)c2)cc2cc(Cl)ccc21 | 100% |
| CCN(CC)CCN1C(=O)c2c(c3c4ccccc4[nH]c3c3[nH]c4ccccc4c23)C1=O | 98.7% |
| C=CCOc1ccc2c(C)cc(=O)oc2c1 | 118% |
| CC(=O)C(C)Cc1cc2c(cc1C)C(C)(C)CCC2(C)C (stereo not given) | 101% |
| COc1ccc(-c2nc(SCC(C)C)nc(Nc3ccccc3)c2C#N)cc1 | 88.6% |
| COc1cc(Cl)cc(-c2nn(-c3cccc(NC(=O)c4cc(C(F)(F)F)cc(C(F)(F)F)c4)c3)cc2-c2ccncc2)c1 | 84.3% |

| Structure (SMILES) | growth |
| --- | --- |
| N#C/C(C(=O)c1ccccc1)=C1/C(=O)Nc2ccccc21 | 106% |
| CN(C)[C@@H]1C(=O)C(C(=O)NCc2nc3[nH]cnc(=S)c3[nH]2)=C(O)[C@@]2(O)C(=O)C3=C(O)c4c(O)cccc4[C@@](C)(O)[C@H]3C[C@@H]12 | 4.14% (active) |
| NC(CO)(CO)c1ccccc1 | 119% |
| N#Cc1c(-c2ccccc2)nc(SCc2nnc(-c3ccc(Cl)cc3)o2)[nH]c1=O | 92.2% |
| Nc1nc(C(=O)N/N=C/c2ccc(N3CCOCC3)cc2)nn1-c1ccc(S(N)(=O)=O)cc1 | 101% |
| S=c1[nH]cccc1-c1nnc2n1Nc1nc3ccccc3cc1CS2 | 105% |
| O=C1/C(=C/c2ccc(Br)cc2)COc2ccc(O)cc21 | -15.7% (active) |
| CC[C@H](Nc1ncnc(N)c1C(N)=O)c1nc2cccc(NCc3ccc(C(=O)NO)cc3)c2c(=O)n1-c1ccccc1 | 126% |
| O=Cc1c[nH]c2ccc(-c3csc4ccccc34)cc12 | 3.68% (active) |
| CCOC(=O)c1ccc2n1CCCc1cnc(NC(C)=O)nc1-2 | 109% |
| C#CCC1(c2ccc(F)c(F)c2)NS(=O)(=O)c2ccccc21 (stereo not given) | 89.2% |
| O=C(/C=C/c1ccc([N+](=O)[O-])cc1)c1cccc(Nc2nc(Nc3ccccc3)nc(Nc3ccccc3)n2)c1 | 85.1% |
| O=C(NNC(=S)Nc1ccccc1)c1ccccn1 | -6.25% (active) |
| CN1CCN(CC(O)COc2c(Br)c(Br)c(Br)c3c2OC(C)(C)C3)CC1 (stereo not given) | 35.5% |
| Cc1ccc(-c2cc3nc(C(Cl)Cl)nc(-c4ccccc4C)n3n2)cc1 | 78.4% |
| CC(=O)ON1CCCC(P(=O)(OCCSC(=O)C(C)(C)C)OCCSC(=O)C(C)(C)C)C1=O (stereo not given) | 14% |
| COc1ccc(/C=C/C=C\C(=O)c2ccc(-n3ccnc3)cc2)cc1 | 66.9% |
| CC1=C[C@H]2c3c(c(O)c(O)c4oc5cc(O)ccc5c(=O)c34)[C@H](c3cc(O)c(O)c4oc5cc(O)ccc5c(=O)c34)[C@H]2C(C)(C)C1 | 17.8% |
| Clc1ccc(-c2cn(-c3ccccc3)c(-c3ccccc3)n2)cc1 | 47.5% |
| CC1(O)CCCCC1O (stereo not given) | 107% |
